# Only some compounds are listed: those with a hit (about 18% of all), similar ones and a draw of the others.
# TDP1 cell noCPT: qHTS for Inhibitors of human tyrosyl-DNA phosphodiesterase 1 (TDP1): qHTS in cells in absence of CPT; AID 686978, 2013; 420,000 tested, 15% active; DT40 Tdp1-/- hTDP1 cells, no CPT, ATP luminescence, 48 h; Potency, µM (top dose mostly 46.2 µM), for the others: at the top dose activity change, negative = growth inhibition, most hits filed as inhibitors; also: potency is read from the fitted curve at half-maximal effect; nearly all actives have a fitted effect of over 55% in size
#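 Growth of hTDP1-complemented DT40 Tdp1-knockout cells is measured by ATP luminescence after at least 48 hr compound exposure at 37 °C, with DMSO substituting for the 20 nM CPT used in the parallel screen.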
# LDHA inh: qHTS assay for inhibitors of human lactate dehydrogenase. L-lactate dehydrogenase A chain (Homo sapiens), P00338. activity change, % (values are at about 110 or 230 µM). purified LDHA, NADH/diaphorase-resazurin fluorescence; hits give low values. 480,000 tested, 0.15% active; in the data active = activity change below about -30%; inconclusive = mostly about -25% to -30%;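 also: plate controls were DMSO wells for no effect and wells without enzyme for full effect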
#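 LDH5 2 nM; NADH 0.06 mM, pyruvate 0.2 mM; 200 mM Tris pH 7.4, EDTA, Tween-20; 5 min RT. Detection: diaphorase 0.133 mg/mL + resazurin 37 µM, fluorescence ex540/em590 at 0 and 20 min; normalized to enzyme-free and DMSO wells.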
# RORgamma inh: qHTS for inhibitors of ROR gamma transcriptional activity. 310,000 tested, 5.4% active. Drosophila S2 Gal4-RORgamma UAS-luciferase reporter, 20 h. Nuclear receptor ROR-gamma (Mus musculus), P51450. Potency, µM (titrated, usually from 53.6 µM), inactives show top-dose activity change, negative = inhibition, hits mostly inhibitors. AID 2551, 2010; also: potency is read from the fitted curve at half-maximal effect; nearly all actives have a fitted effect of over 60% in size
# Target sequence (P51450 whole entry, looked up, the tested form may be a part): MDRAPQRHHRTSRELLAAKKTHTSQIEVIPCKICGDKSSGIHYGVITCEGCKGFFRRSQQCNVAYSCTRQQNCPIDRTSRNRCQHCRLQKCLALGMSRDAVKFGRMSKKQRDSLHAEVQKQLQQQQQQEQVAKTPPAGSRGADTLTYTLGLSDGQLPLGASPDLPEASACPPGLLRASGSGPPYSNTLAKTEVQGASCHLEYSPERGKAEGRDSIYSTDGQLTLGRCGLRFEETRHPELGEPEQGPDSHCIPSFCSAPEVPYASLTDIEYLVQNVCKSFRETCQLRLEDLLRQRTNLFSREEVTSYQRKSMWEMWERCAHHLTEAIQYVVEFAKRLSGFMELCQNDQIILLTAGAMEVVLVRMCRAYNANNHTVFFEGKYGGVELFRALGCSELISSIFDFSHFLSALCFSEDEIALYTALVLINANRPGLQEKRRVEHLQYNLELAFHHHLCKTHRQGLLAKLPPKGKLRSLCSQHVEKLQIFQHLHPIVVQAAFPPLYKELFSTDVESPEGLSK
#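 Stable Schneider cell line, Gal4 DNA-binding domain fused to ROR gamma, UAS-luciferase. Cmpd 1 hr RT → CuSO4 700 uM final → 20 hr RT → luciferase reagent 10 min → luminescence.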
# IL1B secr inh: qHTS for Inhibitors of Inflammasome Signaling: IL-1-beta AlphaLISA Primary Screen; AID 743279, 2014; 360,000 tested, 4.7% active; THP-1 LPS/ATP IL-1B secretion, AlphaLISA, 16 h; hits give low values; activity change, % at 57.5 µM; in the data active = activity change below about -50%; inconclusive = mostly about -30% to -49%
#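 Secreted IL-1B measured by AlphaLISA bead assay after 16 h compound exposure of THP-1 cells; compounds (final up to 57.5 uM) added 1 h before LPS (250 ng/mL) and ATP (1.25 mM) stimulation; lower signal means less secretion.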
# DT40 TDP1 CPT: qHTS for Inhibitors of human tyrosyl-DNA phosphodiesterase 1 (TDP1): qHTS in cells in presence of CPT | AID 686979, 2013 | chicken DT40 Tdp1-/-;hTDP1 cells + 20 nM CPT, ATP luminescence, 48 h | 420,000 tested, 12% active | Potency, µM (titrated, usually from 46.2 µM), without a hit: at the highest dose activity change, negative = growth inhibition, most hits filed as inhibitors; also: potency is read from the fitted curve at half-maximal effect; nearly all actives have a fitted effect of over 55% in size
#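 Cell growth measured by CellTiter-Glo luminescence after a minimum 48 h, 37 C compound exposure with 20 nM CPT in Tdp1-knockout DT40 cells stably expressing hTDP1, seeded 400/well; qHTS titration format.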
# VP16 counter: VP16 counterscreen qHTS for inhibitors of ROR gamma transcriptional activity. Drosophila S2 Gal4-VP16 UAS-luciferase, luminescence, 20 h. Potency, µM (highest dose often 53.6 µM), without a hit: top-dose activity, negative = inhibition, usual class: inhibitors. 310,000 tested, 3.5% active;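 also: Gal4-VP16 expression switched on by copper sulfate through the metallothionein promoter; potency is read from the fitted curve at half-maximal effect; nearly all actives have a fitted effect of over 50% in size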
# * hit, by the source's call; ? = inconclusive; . = no result given; [ ] = dose if it differs, or a comment. Unless noted, calls follow the shape of the dose curve; as a rule, active = well fitted curve in the direction sought with a large enough effect; inconclusive = small, poorly fitted or top-dose-only effect, or another doubt; inactive = no such curve, though single readings can be large; an effect the other way counts as inactive or inconclusive. Unless noted, % is scaled to controls: 0 for no effect and ±100 for the full control effect.
SMILES,TDP1 cell noCPT,LDHA inh,RORgamma inh,IL1B secr inh,DT40 TDP1 CPT,VP16 counter
O=C1CC(Sc2cccs2)C(=O)N1c1ccccc1 (stereo not drawn),3.66µM*,-0.2,4.47µM*,-27.2,3.66µM*,7.94µM*
Cc1cc(C(=O)N/N=C/c2cc(Cl)cc([N+](=O)[O-])c2O)n[nH]1,-8.8%,10.3,7.94µM*,18.2,14.2%,?
COc1ccc(-n2c(Cc3cccn3C)nnc2SCC(=O)Nc2cccc(F)c2)cc1,25.9µM*,-0.4,?,?,23.1µM*,?
S=c1[nH]cc(-c2ccccc2)n1-c1cccc(Cl)c1,?,-6.2,2.51µM*,-4.0,?,4.47µM*
O=C(NC(Cc1ccccc1)C(=O)N1CCN(S(=O)(=O)c2ccccc2)CC1)c1ccccc1 (stereo not drawn),-29.4%,-4.7,.,-10.1,?,.
CN(C)c1cc(-c2ccccc2)nc(-c2ccccc2)n1,11.2%,-6.0,6.5%,-17.9,-3.1%,0.2%
CC(C)NC(=O)c1onc(CSc2ccccc2)c1C(=O)O,-8.1%,4.3,-43.0%,5.8,-11.4%,-15.2%
CCOc1cc(/C=C2/C(=O)ON=C2C)ccc1OCc1ccccc1F,?,-3.4,?,-100.1*,?,?
O=C(Nc1ccc(C(=O)O)cc1)Nc1ccc([N+](=O)[O-])cc1,-4.5%,-19.7,14.8%,7.1,12.8%,-11.8%
CCOC(=O)N1CCN(CC(=O)Nc2sccc2C#N)CC1,14.6µM*,4.4,-6.4%,68.0,20.6µM*,-7.7%
COc1cccc(Nc2nc(C(N)C(C)C)cs2)n1 (stereo not drawn),23.1µM*,-3.4,.,.,16.4µM*,.
C/C(=N\NC(=S)Nc1cccc(C)c1)c1ccc(Br)cc1,.,-4.3,.,.,.,.
CC(=O)c1ccc(-c2nnc(CCC(=O)N3CCCC(C(=O)CC(C)C)C3)o2)s1 (stereo not drawn),?,1.6,7.4%,2.6,13µM*,-1.5%
O=C1CC(SC2=NCCS2)C(=O)N1c1ccc(Br)cc1 (stereo not drawn),-26.1%,-1.8,0.3%,-5.3,0.8%,2.8%
Cc1nn(-c2ccc(F)cc2)c(Cl)c1C(=O)N(C)CC(=O)Nc1cccc(F)c1,14.6µM*,-10.9,.,-52.2*,?,.
NC(=O)C1CC(O)CN1 (stereo not drawn),.,-7.5,.,.,.,.
CCC(=C(c1ccc(OC)cc1)c1ccc(OC)cc1)c1cn(CC(O)CN2CCN(C)CC2)c2ccccc12 (stereo not drawn),13µM*,-0.5,?,-106.5*,10.3µM*,?
CCOC(=O)c1c(N)c(C#N)cn1-c1ccccc1,0.9%,0.7,-7.6%,-4.9,-29.9%,-3.8%
COc1ccc(-c2nnc(-c3ccc(N)cc3)o2)cc1,-16.0%,-4.7,7.9%,-18.4,-1.1%,-25.7%
COCCNc1nc(NCCNC(C)=O)c2sc(-c3ccccc3)cc2n1,?,-1.9,.,.,?,.
Cc1ccc(Cc2cnc(N3C(=N)SC(c4ccccc4)C3=O)s2)cc1 (stereo not drawn),16.4µM*,-9.2,11.2µM*,0.0,16.4µM*,3.98µM*
c1ccc(-c2noc(CN3CCN(C(c4ccccc4)c4ccccc4)CC3)n2)cc1,?,5.2,14.7%,-87.0*,-26.1%,6.0%
O=C(CSc1nc2c(c(-c3cccs3)n1)CCCC2)Nc1cc(Cl)cc(Cl)c1,.,-1.1,.,.,.,.
Cc1ccc(NC(=O)CSc2nnc(-c3ccco3)o2)c(C)c1,0.2%,-6.1,0.1%,0.9,1.1%,5.2%
O=Cc1c(-[n+]2ccccc2)nc([O-])n1-c1ccccc1,18.4µM*,-2.2,0.1%,15.7,?,4.4%
Cc1ccc(N2CCN(S(=O)(=O)c3ccc4oc(=O)ccc4c3)CC2)c(C)c1,?,-2.5,?,-9.2,16.4µM*,-6.4%
CCN1CCC2(CC1)N=C(c1ccc(F)cc1)C(=S)N2C(=O)c1ccc(C(C)(C)C)cc1,-11.2%,-0.6,3.98µM*,-19.4,?,?
COc1ccc(NC(C)=O)cc1NC(=O)CNC(c1ccc(F)cc1)c1cccs1 (stereo not drawn),.,0.7,.,.,.,.
CC(=O)c1cccc(-c2cnc3c(NC=O)cc(-c4ccccc4F)cn23)c1,?,-3.2,.,156.6,?,.
CCN(CC(=O)NCc1cccs1)C(=O)COc1cccc(C(F)(F)F)c1,-0.6%,-7.5,.,11.4,-25.8%,.

# Screening results deposited in PubChem by National Center for Advancing Translational Sciences (NCATS).
